The results in this text go back to PubChem BioAssay AID1851 (National Center for Advancing Translational Sciences (NCATS), 2009).

The structures appear in SMILES notation. About 2,600 (16%) of roughly 16,000 compounds were called active. Inconclusive results (about 20%) are left out. Calls come from the whole dose curve; as a rule, active = well fitted curve in the direction sought with a large enough effect; inconclusive = small, poorly fitted or top-dose-only effect, or effect the other way; inactive = no such curve, though single readings can be large or run the other way. Only a sample is shown.
% is set by controls: 0 for no effect and ±100 for the full control effect.

Cytochrome P450 2D6 (Homo sapiens), sequence (P10635 whole entry, looked up): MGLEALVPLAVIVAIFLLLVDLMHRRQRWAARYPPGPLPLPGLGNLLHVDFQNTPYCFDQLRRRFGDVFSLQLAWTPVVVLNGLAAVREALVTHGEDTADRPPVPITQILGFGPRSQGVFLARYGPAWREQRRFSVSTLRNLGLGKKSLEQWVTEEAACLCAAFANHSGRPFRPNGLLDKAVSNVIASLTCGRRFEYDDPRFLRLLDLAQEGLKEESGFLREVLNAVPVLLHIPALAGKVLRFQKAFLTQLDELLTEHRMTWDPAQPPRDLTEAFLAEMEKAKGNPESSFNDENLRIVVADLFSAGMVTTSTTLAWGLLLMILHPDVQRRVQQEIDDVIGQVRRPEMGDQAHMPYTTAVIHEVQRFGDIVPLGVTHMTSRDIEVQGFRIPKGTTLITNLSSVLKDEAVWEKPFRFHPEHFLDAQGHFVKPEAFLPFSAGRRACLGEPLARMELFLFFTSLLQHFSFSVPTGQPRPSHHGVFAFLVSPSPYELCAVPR

The assay has as its target Cytochrome P450 2D6 (Homo sapiens) (UniProt P10635). Description: Cytochrome panel assay with activity outcomes. The following applies: recombinant CYP, pro-luciferin dealkylation, luminescence, p450-cyp2d6; series mostly up to 57.1 µM.
Usually AC50 stands for the midpoint of the concentration-response curve, whichever way the signal moves. Consider `CC(=O)NNc1nc2ccccc2s1`, for which the AC50 result is “inactive”.
Regarding `O=[N+]([O-])c1cccc(-c2nc(-c3ccncc3)no2)c1`, the AC50 result was “inactive”.
Turning to `O=[N+]([O-])c1cc(Cl)cc2c1nc(NCCO)c1ccccc12`, the activity, negative = inhibition is -18% [at 11.4 µM] (inactive).
Regarding `Cc1nnc(-c2cnn(-c3ccccc3)c2N)n1Cc1ccc(F)cc1`, the AC50 entry was “inactive”.
Still for that read-out and setting: in the case of `Cc1[nH]n(-c2ccccc2)c(=O)c1CCOC(=O)c1ccc(C(F)(F)F)cc1` it was “inactive”; in that of `O=C(NCc1ccco1)c1ccc2c(=O)n(-c3ccccc3)c(=S)[nH]c2c1`, “inactive”; in that of `O=c1ccc(NS(=O)(=O)c2ccccc2)cn1Cc1ccc(Cl)c(Cl)c1`, 14.1 µM (active).
For `COCCCNC(=O)CN(c1ccc(OC)cc1)S(=O)(=O)c1ccc(NC(C)=O)cc1`, the AC50 result was “inactive”.
In the case of `CC1(C)Cc2c(sc3nc(-c4ccccc4)n(N)c(=O)c23)CO1`, the AC50 entry is “inactive”.
Take `CCCC(CCC)C(=O)NNc1cc(=O)c2c(=O)n(C)c(=O)n(C)c2[nH]1`: the AC50 entry is “inactive”.
With `Cc1ccc(NC(=O)CC2CS(=O)(=O)CC2CC(=O)Nc2ccc(C)c(C)c2)cc1C` (centres undefined), the AC50 result is “inactive”.
`COc1ccc(CNc2ncncc2-c2ccc(N(C)C)cc2)c(OC)c1`: the AC50 was 10 µM (active).
As for `COc1cc(/C=N/NC(N)=O)c(Br)cc1OCC(=O)Nc1ccccc1C`, the AC50 entry is “inactive”.
As for `O=C(OCc1ccc(Cl)cc1)c1ccccc1C(=O)c1ccccc1`, the AC50 entry was “inactive”.
As to `CC(C)(C(=O)c1cccnc1)c1cccnc1`, the activity, negative = inhibition is -0.587% [at 25.6 µM] (inactive).
`Cc1ccc(C(=O)Nc2ccc(N3CCOCC3)nc2)cc1`: the AC50 entry is “inactive”.
The same measure, in the same setting: in the case of `COCCNC(=O)CSc1nc2cc(OC)c(OC)cc2c(=O)n1Cc1ccco1` it was “inactive”; in that of `CCOc1ccc(-c2c(=O)n(OCc3ccccn3)c3ccccc3[n+]2[O-])cc1`, “inactive”.
In the case of `CN(C)Cc1cc(C(C)(C)C)ccc1-c1ccc(C(C)(C)C)cc1CN(C)C`, the activity, negative = inhibition was 4.2% [at 11.4 µM] (inactive).
For the compound `CC(=O)N1CCC2(CC1)CCN(c1ccccn1)CC2`, the AC50 result is “inactive”.
`COC(=O)N1CCC2(CC1)CN(C(=O)Nc1ccccc1)C2`: the AC50 entry was “inactive”.
For `CC(C)(C)C(=O)NNC(=O)CCCOc1ccc(Cl)cc1Cl`, the AC50 entry was “inactive”.
In the case of `Cc1ccc(NS(=O)(=O)c2ccc(OCC(=O)Nc3cccc([N+](=O)[O-])c3)c(C)c2)cc1`, the AC50 entry was “inactive”.
For the compound `CCN(CC)S(=O)(=O)c1ccc2c(c1)nc(SCC(=O)N1CCOCC1)n2-c1ccccc1OC`, the AC50 entry was “inactive”.
Regarding `CSCC[C@@H]1NC(=O)C/C=C\[C@@H](C)COC(=O)[C@@H](C)COC1=O`, the activity, negative = inhibition was 16.4% [at 11.4 µM] (inactive).
In the case of `CC[N+](CC)(CC(=O)Nc1c(C)cccc1C)Cc1ccccc1`, the AC50 was 0.00794 µM (active).
As to `CS(=O)(=O)Nc1cccc(-c2nc(NCCN3CCOCC3)c3ccccc3n2)c1`, the AC50 entry was “inactive”.
Turning to `CCN(Cc1ccccc1)Cc1cccc([N+](=O)[O-])c1`, the AC50 was 0.794 µM (active).
In the case of `O=C(O)c1ccccc1N[C@H](c1ccccc1)c1ccc2cccnc2c1O`, the activity, negative = inhibition was -6.89% [at 11.4 µM] (inactive).
In the case of `O=C(Nc1ccc(S(=O)(=O)N2CCCCC2)cc1)c1ccc(CN2CCc3ccccc3C2)cc1`, the AC50 was 0.251 µM (active).
As for `Cc1cc(N2CCN(c3nc4ccccc4s3)CC2)n2ncnc2n1`, the AC50 entry was “inactive”.
As to `C/C(CCN1CCc2nc(-c3ccccc3)c(-c3ccccc3)cc2C1)=N\OC[C@@H](O)COCc1ccco1`, the activity, negative = inhibition was 7.77% [at 11.4 µM] (inactive).
Consider `CCOc1cc(C2NN=C(c3ccccc3)S2)ccc1OCc1ccccc1Cl` (centres undefined), for which the AC50 entry was “inactive”.
Take `O=C(CN1CCN(Cc2ccccc2)CC1)c1ccc(Br)cc1`: the AC50 was 1.41 µM (active).
Turning to `C[C@H](Oc1ccccc1)C(=O)N[C@@H]1C(=O)N2[C@@H]1SC(C)(C)[C@@H]2C(=O)O`, the activity, negative = inhibition was -1.89% [at 25.6 µM] (inactive).
For the compound `Cc1nnc(SCC(=O)Nc2nccs2)[nH]c1=O`, the AC50 result is “inactive”.
In the case of `Cc1ccc(S(=O)(=O)N[C@H](CN)C(=O)O)cc1`, the activity, negative = inhibition is 3.02% [at 11.4 µM] (inactive).
With `Cc1cnn(-c2ccc3nnc(-c4ccc(Cl)cc4)n3n2)c1`, the AC50 entry was “inactive”.
On to `C#CCCCO/N=C1/C[C@@H](O)[C@@H](O)[C@@H]2[C@@H]3C(=O)N(C[C@@H]4CCCO4)C(=O)[C@H]3CC[C@H]12`, for which the activity, negative = inhibition is -7.06% [at 11.4 µM] (inactive).
In the case of `O=C(c1ccccc1)c1ccc(OCC(O)CN2CCN(Cc3ccccc3)CC2)cc1` (centres undefined), the AC50 is 3.16 µM (active).
On to `O=C(Cc1ccccc1)N/N=C/c1ccccc1OCc1ccc(Cl)cc1`, for which the AC50 entry is “inactive”.
For the compound `O=C(c1ccncc1)N1CCC[C@@]2(CCN(c3ccccc3)C2)C1`, the AC50 entry was “inactive”.
On to `Cc1cc(C)cc(Oc2nn[nH]n2)c1`, for which the AC50 entry was “inactive”.
`Cc1ccc(Oc2cc(N3CCOCC3)nc(-c3ccccc3)n2)cc1`: the AC50 result is “inactive”.
Consider `Cc1noc(C)c1C(=O)N1CCC2(CCCN(Cc3nccs3)C2)CC1`, for which the AC50 entry was “inactive”.
Regarding `COc1cccc(/C=N/NC(=O)CSc2nnc(C)n2-c2ccccc2)c1O`, the AC50 entry is “inactive”.
The same measure, in the same setting: in the case of `C[C@@H](C(=O)Nc1ccc2ccccc2c1)[C@H]1C[C@]1(C)[C@H](NS(=O)(=O)c1ccc(-c2ccccc2)cc1)c1ccccc1` it was 2 µM (active); in that of `Cc1ccc(NNS(=O)(=O)c2ccc(C)cc2)cc1`, 5.62 µM (active).
Same read-out and setting: then `Clc1ccc(-c2nnc(CCc3ccccc3)o2)c(Cl)c1`, with 11.2 µM (active).
Still for that read-out and setting: then `CN(CCOc1ccc(C[C@H](Nc2ccccc2C(=O)c2ccccc2)C(=O)O)cc1)c1ccccn1`, with 0.0316 µM (active); and `O=[N+]([O-])c1ccc(CSc2ncnc3c2ncn3[C@@H]2O[C@@H](CO)[C@@H](O)[C@H]2O)cc1`, with “inactive”; and `CCNC(=O)CC1C(=O)N(c2ccc(F)cc2)C(=O)N1CCc1ccc(OC)cc1` (centres undefined), with “inactive”.
Consider `Cc1cccc(CNc2ccnc(-c3ccccc3CN(C)C)n2)c1`, for which the AC50 is 2.51 µM (active).
With `Cc1nc2c3cnn(-c4ccc(C)c(C)c4)c3ncn2n1`, the AC50 entry is “inactive”.
`CCOC(=O)CC1C(=O)NCCN1S(=O)(=O)c1ccc(Cl)c(Cl)c1` (centres undefined): the AC50 entry is “inactive”.
On the same count and under the same terms, then `c1ccc(-c2nc(CSc3n[nH]c(-c4cccs4)n3)cs2)cc1`, with 1.12 µM (active).
With `CC(C)=CCC/C(C)=C/CC/C(C)=C/CSc1ccccc1C(=O)O`, the AC50 result is “inactive”.
For `CCOc1cc(CNCCc2ccc(S(N)(=O)=O)cc2)cc(Cl)c1OCc1ccccc1`, the AC50 was 0.355 µM (active).
Take `COCCn1c(=O)c(C)nc2cnc(N3CCNCC3)nc21`: the AC50 entry was “inactive”.
`Cc1cccc(CCNc2nc3ccccc3n3nnnc23)c1`: the AC50 entry was “inactive”.
On the same count and under the same terms, then `COc1cc(OC)c2c(c1)C(=O)c1cc(OC)cc(OC)c1C2=O`, with “inactive”.
For `CCOc1ccc(N(C(C)C(=O)N/N=C(\C)c2cccc(NC(=O)c3ccccc3)c2)S(C)(=O)=O)cc1` (centres undefined), the AC50 result was “inactive”.
On to `CCn1c(O)c(/C=N/N=C2CCCC2)c2ccc(C3=NNC(=O)CC3)cc21`, for which the AC50 entry was “inactive”.
Regarding `CC(C)NC(=O)N1CCCC2(CCN(C(=O)c3ccncc3)CC2)C1`, the AC50 entry was “inactive”.
Turning to `CC(=O)Nc1c(C)nn(-c2ccc(C)c(C)c2)c1C`, the AC50 entry was “inactive”.
For the compound `COc1ccc(COc2ccsc2C(=O)Nc2ccc(Cl)c(Cl)c2)cc1`, the AC50 entry is “inactive”.
In the case of `COc1ccccc1NC(=O)c1sc2ncn(Cc3ccccc3C)c(=O)c2c1C`, the AC50 entry was “inactive”.
`CC(=O)N(O)CCCCCNC(=O)CCC(=O)N(O)CCCCCNC(=O)CCC(=O)N(O)CCCCCN`: the activity, negative = inhibition is 2.63% [at 25.6 µM] (inactive).
Turning to `Cc1cccc(OCCCCCn2ccnc2)c1`, the AC50 is 0.1 µM (active).
Still for that read-out and setting: then `O=C(OCC#CCSc1nnc(-c2cccc3ccccc23)o1)c1ccco1`, with “inactive”.
As for `Cc1cccc(Oc2coc3cc(OC(=O)c4cccs4)ccc3c2=O)c1`, the AC50 result is “inactive”.
As to `CCCC1(C(=O)OC)C=C2C(=C(c3ccccc3)C(=O)C2C)CN1` (centres undefined), the AC50 result was “inactive”.
For `O=c1nc2ccccc2c(NS(=O)(=O)c2ccc(Cl)cc2)n1-c1ccccc1`, the AC50 result was “inactive”.
The same measure, in the same setting: in the case of `CO[C@H]1C[C@@H](O[C@@H]2[C@H](C)[C@H](O[C@@H]3O[C@@H](C)C[C@@H](N(C)C)[C@@H]3O)[C@H](C)C[C@]3(CO3)C(=O)[C@H](C)[C@H](O)[C@H](C)[C@H](C)OC(=O)[C@@H]2C)O[C@@H](C)[C@H]1O` it was “inactive”.
Turning to `O=C(NC1(C(F)(F)F)NC(=O)N(Cc2cccnc2)C1=O)c1ccccc1` (centres undefined), the AC50 entry is “inactive”.
`CC(=O)Oc1cc(C(F)(F)F)ccc1C(=O)O`: the activity, negative = inhibition is 2.6% [at 25.6 µM] (inactive).
As to `Cn1cccc1C(=O)N1CCC[C@@]2(CCN(c3ccccn3)C2)C1`, the AC50 result was “inactive”.
On to `O=C1O[C@H](CN2CCOCC2)CN1/N=C\c1ccc([N+](=O)[O-])o1`, for which the activity, negative = inhibition was -18.9% [at 25.6 µM] (inactive).
`C=CCNc1nc(Cl)nc(Nc2ccc(OC)cc2)n1`: the AC50 result is “inactive”.
As for `COCCn1c(=O)c(-c2cc(F)cc(F)c2)nc2cnc(Oc3ccccc3)nc21`, the AC50 entry is “inactive”.
Consider `CCC(C)NC(=O)C1c2cc(OC)c(OC)cc2C(=O)N(C)C1c1cccs1` (centres undefined), for which the AC50 entry is “inactive”.
As for `CCOC(=O)C1=C(C)C(c2ccccc2OC)NC(=S)N1` (centres undefined), the AC50 entry was “inactive”.
With `COc1cccc(-c2nc(NCCN3CCOCC3)c3ccccc3n2)c1`, the AC50 is 12.6 µM (active).
Turning to `COC(=O)C(C(=O)OC)C(C[N+](=O)[O-])c1ccc(OC)c(OC)c1` (centres undefined), the AC50 result is “inactive”.
Still for that read-out and setting: then `COC(=O)CCC(=O)NNC(=O)CCCOc1ccc(Cl)cc1Cl`, with “inactive”; and `COc1cccc(-c2nc(NCCc3c[nH]c4ccc(OC)cc34)c3ccccc3n2)c1`, with 20 µM (active).
Still for that read-out and setting: in the case of `Nc1ncnc2c1ncn2[C@@H]1O[C@@H](C(=O)NC2CC2)[C@H](O)[C@@H]1O` it was “inactive”; in that of `CCN(CC)CCCN(Cc1cc2ccc(C)c(C)c2[nH]c1=O)C(=O)NC1CCCCC1`, “inactive”.
With `Clc1ccc(Cl)c(SCCCN2CCNCC2)c1`, the AC50 is 2.51 µM (active).
On to `COc1ccc(C(=O)N2CCC3(CCN(Cc4cc(C(F)(F)F)cc(C(F)(F)F)c4)CC3)CC2)cc1`, for which the AC50 result is “inactive”.
Same read-out and setting: then `CNc1nc(-c2c(C)noc2C)nc2ccccc12`, with “inactive”; and `O=C(O)CP(=O)(O)O`, with “inactive”.
Turning to `CCCc1nnc(NC(=O)CCC(=O)NCc2ccccc2OC)s1`, the AC50 entry is “inactive”.
Turning to `CCOc1cc(/C=C2\CCC/C(=C\c3cc(Cl)c(O)c(OCC)c3)C2=O)cc(Cl)c1O`, the AC50 result was “inactive”.
`COc1ccc(S(=O)(=O)N2CCC[C@H]2C(=O)NC2=NCCS2)cc1`: the AC50 result is “inactive”.
For `N#Cc1c(N)nc2c(c1-c1cccc(O)c1)CCCCCC2`, the AC50 entry was “inactive”.
With `CCCCC(=O)Nc1ccc(C(=O)NNC(=O)CCc2ccccc2)cc1`, the AC50 entry is “inactive”.
With `Cc1ccc2nc(CC(=O)c3ccc4ccccc4c3)c(=O)[nH]c2c1`, the activity, negative = inhibition was -4.59% [at 11.4 µM] (inactive).
In the case of `CC(=O)c1ccc(-n2nnnc2SCC(=O)Nc2cccc(NC(=O)c3ccco3)c2)cc1`, the AC50 entry was “inactive”.
